# Test results published in PubChem BioAssay (EPA / NIEHS).
# Several values for one entry are separate records, joined by “and”; a condition that tells them apart may be missing. Equal values may be shown once. Results filed as inconclusive are left out. Activity calls are given as the source filed them. The calls were made as follows: active = hit-call score of the fitted dose curve at least 0.9, where 1 is the maximum; inconclusive = response in the unintended direction; inactive = score below 0.9.
# Key:
# [1] = target: Beta-2 adrenergic receptor (Homo sapiens) (UniProt P07550); assay: NVS_GPCR_hAdrb2: NovaScreen (NVS) G Protein-Coupled Receptor Assay for human Adrenergic, Beta 2 Receptor (Adrb2) (AID 2283261)
# How it was run: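 Filter-based radioligand binding using receptor prepared from CHO cells, 1 h incubation, scintillation counting. Primary screen in duplicate at 25 uM, actives retested in concentration series; loss of binding relative to DMSO.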
# [2] = target: Type-1 angiotensin II receptor (Homo sapiens) (UniProt P30556); assay: NVS_GPCR_hAT1: NovaScreen (NVS) G Protein-Coupled Receptor Assay for human Angiotensin II receptor type 1 (AT1) (AID 2283263)
# Experimental: NVS_GPCR_hAT1 is a biochemical, single-readout assay that uses extracted gene-proteins from KAN-TS in a tissue-based cell-free assay. Measurements were taken 3 hours after chemical dosing in a 48-well plate.NVS_GPCR_hAT1 is one of one assay component(s) measured or calculated from the NVS_GPCR_hAT1 assay. It is designed to make measurements of radioligand binding, a form of binding reporter, as detected with scintillation counting signals by Filter-based radiodetection technology.Data from the assay component NVS_GPCR_hAT1 was analyzed into 1 assay endpoint. This assay endpoint, NVS_GPCR_hAT1, was analyzed in the positive analysis fitting direction relative to DMSO as the negative control and baseline of activity. Using a type of binding reporter, loss-of-signal activity can be used to understand changes in the binding as they relate to the gene AGTR1. Furthermore, this assay endpoint can be referred to as a primary readout, because the performed assay has only produced 1 assay endpoint. To generalize the intended target to other relatable targets, this assay endpoint is annotated to the gpcr intended target family, where the subfamily is rhodopsin-like receptor.
# (§1) Binding assays used specific radioligands (tritiated, iodinated) with non-radioactive competitive displacement ligands in agonist or antagonist protocols (as indicated) and various reference compounds and inhibitors to titrate specific binding to receptors and transporters. Most enzyme assays (CYPs, kinases, phosphatases, proteases, HDACs) used recombinant protein and specific substrates (fluorescence mostly, some colorimetric and radioactive) and inhibitors, followed by a biochemical separation of substrate and product. All assays for the biochemical HTS were initially run in duplicate at a single concentration (10 uM for CYP450 assays and 25 uM for all others). Assay-chemical combinations meeting a pre-defined threshold (e.g., 30% inhibition and other criteria defined below) were then run in singleton concentration-response format with maximum concentration of 20 uM for CYPs and 50 uM for all others. Each assay was run with positive and negative controls, and concurrent controls on every plate. The follow-up (secondary) screen tested active chemical-pairs in concentration series, as well as a few additional assays not tested in the primary screen, some selected negative inactives, and several cases re-run in the concentration series for confirmatory purposes.
# [3] = target: human Endothelin Receptor Type A (ETA), EDNRA (gene 1909) (UniProt P25101); assay: NVS_GPCR_hETA: NovaScreen (NVS) G Protein-Coupled Receptor Assay for human Endothelin Receptor Type A (ETA) (AID 2283265)
# How it was run: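 Cell-free radioligand displacement using SH-SY5Y-derived protein, 3 h incubation, filter-based scintillation counting. Primary screen in duplicate at 25 uM; actives then run in concentration-response up to 50 uM; loss of binding fitted versus DMSO.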
# [4] = target: human Dopamine Receptor D2 (DRD2), DRD2 (gene 1813) (UniProt P14416); assay: NVS_GPCR_hDRD2s: NovaScreen (NVS) G Protein-Coupled Receptor Assay for human Dopamine Receptor D2 (DRD2) (AID 2283266)
# How it was run: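 Radioligand displacement used human DRD2 membranes extracted from CHO cells and was read by filter-based scintillation counting after 1.5 hours. Primary screening was in duplicate at 25 uM. Loss of signal versus DMSO was fitted, with concentration series in follow-up.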
# [5] = target: human Histamine 1 Receptor (H1), HRH1 (gene 3269) (UniProt P35367); assay: NVS_GPCR_hH1: NovaScreen (NVS) G Protein-Coupled Receptor Assay for human Histamine 1 Receptor (H1) (AID 2283268)
# Experimental: (§2) NVS_GPCR_hH1 is a biochemical, single-readout assay that uses extracted gene-proteins in a cell-free assay. Measurements were taken 1 hour after chemical dosing in a 96-well plate.NVS_GPCR_hH1 is one of one assay component(s) measured or calculated from the NVS_GPCR_hH1 assay. It is designed to make measurements of radioligand binding, a form of binding reporter, as detected with scintillation counting signals by Filter-based radiodetection technology.Data from the assay component NVS_GPCR_hH1 was analyzed into 1 assay endpoint. This assay endpoint, NVS_GPCR_hH1, was analyzed in the positive analysis fitting direction relative to DMSO as the negative control and baseline of activity. Using a type of binding reporter, loss-of-signal activity can be used to understand changes in the binding as they relate to the gene HRH1. Furthermore, this assay endpoint can be referred to as a primary readout, because the performed assay has only produced 1 assay endpoint. To generalize the intended target to other relatable targets, this assay endpoint is annotated to the gpcr intended target family, where the subfamily is rhodopsin-like receptor.
# as §1, with “Assay-chemical combinations meeting a pre-defined threshold (e.g., 30% inhibition and other criteria defined below) were then run in singleton concentration-response format with maximum concentration of 20 uM for CYPs and 50 uM for all others.” left out
# [6] = target: D(1A) dopamine receptor (Homo sapiens) (UniProt P21728); assay: NVS_GPCR_hDRD1: NovaScreen (NVS) G Protein-Coupled Receptor Assay for human Dopamine Receptor D1 (DRD1) (AID 2283269)
# How it was run: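 Cell-free competition with radioligand, filter-trapped and scintillation-counted 1 h post-dose, using HEK293-derived human D1 preparation. Duplicate single-point testing at 25 uM first, then concentration series for actives; DMSO served as baseline, loss-of-signal scored.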
# [7] = target: human Adrenergic, Alpha 2c Receptor (Adra2C), ADRA2C (gene 152) (UniProt P18825); assay: NVS_GPCR_hAdra2C: NovaScreen (NVS) G Protein-Coupled Receptor Assay for human Adrenergic, Alpha 2c Receptor (Adra2C) (AID 2283259)
# How it was run: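 Radioligand binding on Sf9-expressed receptor membranes, 1 h after chemical dosing, filter-based scintillation read-out. Loss of binding fitted positively versus DMSO; primary duplicate screen at 25 uM, actives retested in concentration series.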
# [8] = target: human Endothelin Receptor Type B (ETB), EDNRB (gene 1910) (UniProt P24530); assay: NVS_GPCR_hETB: NovaScreen (NVS) G Protein-Coupled Receptor Assay for human Endothelin Receptor Type B (ETB) (AID 2283267)
# How it was run: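 Human astrocytoma cell membranes; radioligand competitive binding read by filter scintillation counting 4 hours after dosing. Single-concentration duplicate screen at 25 uM, then singleton concentration-response up to 50 uM; loss of signal versus DMSO.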
# [9] = target: human Adrenergic, Beta 3 Receptor (Adrb3), ADRB3 (gene 155) (UniProt P13945); assay: NVS_GPCR_hAdrb3: NovaScreen (NVS) G Protein-Coupled Receptor Assay for human Adrenergic, Beta 3 Receptor (Adrb3) (AID 2283262)
# Experimental: as §2, with “NVS_GPCR_hAdrb3” for “NVS_GPCR_hH1”, “gene-proteins from SK-N-MC pretreated with isoproteronol and 8-bromo-cAMP” for “gene-proteins”, “48-well plate.NVS_GPCR_hAdrb3” for “96-well plate.NVS_GPCR_hH1”, “NVS_GPCR_hAdrb3,” for “NVS_GPCR_hH1,”, “ADRB3.” for “HRH1.”, “receptor. […]” for “receptor.”
# [10] = target: human Dopamine Receptor D4.4 (DRD4.4), DRD4 (gene 1815) (UniProt P21917); assay: NVS_GPCR_hDRD4.4: NovaScreen (NVS) G Protein-Coupled Receptor Assay for human Dopamine Receptor D4.4 (DRD4.4) (AID 2283264)
# How it was run: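 Radioligand displacement on human DRD4.4 from CHO-derived membranes, 1 hour incubation, bound counts read by filtration and scintillation. Primary screen in duplicate at 25 uM; actives followed up in concentration series.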
# Chain of Type-1 angiotensin II receptor (Homo sapiens) (P30556 whole entry, looked up): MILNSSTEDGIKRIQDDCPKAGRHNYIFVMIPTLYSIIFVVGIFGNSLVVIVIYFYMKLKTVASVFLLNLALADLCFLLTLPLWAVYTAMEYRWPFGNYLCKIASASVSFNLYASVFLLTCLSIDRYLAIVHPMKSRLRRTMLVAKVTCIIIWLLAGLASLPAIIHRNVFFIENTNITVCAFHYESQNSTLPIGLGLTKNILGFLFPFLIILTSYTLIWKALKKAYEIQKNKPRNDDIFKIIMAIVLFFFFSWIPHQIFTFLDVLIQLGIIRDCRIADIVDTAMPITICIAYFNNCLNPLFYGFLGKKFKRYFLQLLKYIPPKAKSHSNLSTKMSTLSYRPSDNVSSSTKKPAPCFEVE
# Chain of human Dopamine Receptor D2 (DRD2), DRD2 (gene 1813) (P14416 whole entry, looked up): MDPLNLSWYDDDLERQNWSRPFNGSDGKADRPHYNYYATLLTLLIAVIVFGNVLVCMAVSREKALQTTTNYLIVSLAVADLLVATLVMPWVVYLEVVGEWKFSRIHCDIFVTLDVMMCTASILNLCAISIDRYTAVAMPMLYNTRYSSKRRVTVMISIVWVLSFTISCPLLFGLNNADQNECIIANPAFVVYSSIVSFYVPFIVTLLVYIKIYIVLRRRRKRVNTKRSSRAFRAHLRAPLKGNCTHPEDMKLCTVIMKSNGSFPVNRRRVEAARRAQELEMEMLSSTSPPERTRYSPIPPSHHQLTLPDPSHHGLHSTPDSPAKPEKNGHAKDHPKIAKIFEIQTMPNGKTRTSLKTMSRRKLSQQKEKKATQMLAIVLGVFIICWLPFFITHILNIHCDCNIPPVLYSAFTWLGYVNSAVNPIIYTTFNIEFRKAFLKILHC
# Chain of human Histamine 1 Receptor (H1), HRH1 (gene 3269) (P35367 whole entry, looked up): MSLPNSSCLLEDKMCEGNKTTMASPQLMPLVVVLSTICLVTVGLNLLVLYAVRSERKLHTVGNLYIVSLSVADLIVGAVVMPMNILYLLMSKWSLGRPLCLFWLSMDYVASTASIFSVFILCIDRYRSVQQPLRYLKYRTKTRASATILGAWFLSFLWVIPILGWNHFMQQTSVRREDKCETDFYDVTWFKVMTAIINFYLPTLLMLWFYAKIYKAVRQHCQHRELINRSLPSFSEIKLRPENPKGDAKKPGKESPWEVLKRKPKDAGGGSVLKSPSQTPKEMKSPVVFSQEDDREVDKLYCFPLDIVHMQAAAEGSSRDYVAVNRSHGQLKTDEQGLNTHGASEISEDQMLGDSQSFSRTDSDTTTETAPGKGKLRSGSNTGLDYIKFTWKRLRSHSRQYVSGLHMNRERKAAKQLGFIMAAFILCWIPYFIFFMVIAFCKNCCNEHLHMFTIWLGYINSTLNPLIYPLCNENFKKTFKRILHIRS
# Chain of D(1A) dopamine receptor (Homo sapiens) (P21728 whole entry, looked up): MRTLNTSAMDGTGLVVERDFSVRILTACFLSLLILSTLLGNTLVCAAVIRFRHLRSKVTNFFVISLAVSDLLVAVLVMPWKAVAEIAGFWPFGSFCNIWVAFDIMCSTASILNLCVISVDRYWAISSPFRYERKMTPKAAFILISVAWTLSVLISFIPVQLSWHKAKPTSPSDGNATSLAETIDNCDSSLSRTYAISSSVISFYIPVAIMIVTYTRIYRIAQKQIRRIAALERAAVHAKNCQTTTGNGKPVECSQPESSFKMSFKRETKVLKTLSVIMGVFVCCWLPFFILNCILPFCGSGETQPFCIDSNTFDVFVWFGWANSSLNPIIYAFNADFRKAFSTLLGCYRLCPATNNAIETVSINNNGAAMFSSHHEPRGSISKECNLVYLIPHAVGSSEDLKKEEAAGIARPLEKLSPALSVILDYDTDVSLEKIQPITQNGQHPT
# Chain of Beta-2 adrenergic receptor (Homo sapiens) (P07550 whole entry, looked up): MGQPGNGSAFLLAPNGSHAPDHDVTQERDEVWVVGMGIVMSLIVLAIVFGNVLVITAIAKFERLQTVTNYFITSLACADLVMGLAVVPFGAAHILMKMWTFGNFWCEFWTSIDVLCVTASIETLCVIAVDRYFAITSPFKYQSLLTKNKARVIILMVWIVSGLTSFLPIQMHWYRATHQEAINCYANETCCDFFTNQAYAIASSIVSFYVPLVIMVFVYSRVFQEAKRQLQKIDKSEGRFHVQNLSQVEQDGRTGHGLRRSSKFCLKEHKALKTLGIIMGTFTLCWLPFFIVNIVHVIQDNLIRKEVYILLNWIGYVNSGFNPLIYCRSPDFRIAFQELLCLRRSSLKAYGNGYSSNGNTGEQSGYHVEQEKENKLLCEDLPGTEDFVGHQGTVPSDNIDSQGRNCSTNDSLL
# Chain of human Adrenergic, Alpha 2c Receptor (Adra2C), ADRA2C (gene 152) (P18825 whole entry, looked up): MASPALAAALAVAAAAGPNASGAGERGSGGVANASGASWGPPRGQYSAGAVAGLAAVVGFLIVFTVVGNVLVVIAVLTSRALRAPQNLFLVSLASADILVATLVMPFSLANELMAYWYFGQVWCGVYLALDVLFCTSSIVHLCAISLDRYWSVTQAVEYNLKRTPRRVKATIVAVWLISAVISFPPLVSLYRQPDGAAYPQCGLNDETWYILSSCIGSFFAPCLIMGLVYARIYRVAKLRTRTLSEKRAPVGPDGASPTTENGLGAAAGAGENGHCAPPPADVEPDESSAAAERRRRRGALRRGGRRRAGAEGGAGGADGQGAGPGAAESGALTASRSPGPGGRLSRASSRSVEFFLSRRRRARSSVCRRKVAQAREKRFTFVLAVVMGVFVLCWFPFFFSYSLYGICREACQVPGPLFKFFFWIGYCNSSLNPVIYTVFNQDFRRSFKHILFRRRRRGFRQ
# Chain of human Endothelin Receptor Type A (ETA), EDNRA (gene 1909) (P25101 whole entry, looked up): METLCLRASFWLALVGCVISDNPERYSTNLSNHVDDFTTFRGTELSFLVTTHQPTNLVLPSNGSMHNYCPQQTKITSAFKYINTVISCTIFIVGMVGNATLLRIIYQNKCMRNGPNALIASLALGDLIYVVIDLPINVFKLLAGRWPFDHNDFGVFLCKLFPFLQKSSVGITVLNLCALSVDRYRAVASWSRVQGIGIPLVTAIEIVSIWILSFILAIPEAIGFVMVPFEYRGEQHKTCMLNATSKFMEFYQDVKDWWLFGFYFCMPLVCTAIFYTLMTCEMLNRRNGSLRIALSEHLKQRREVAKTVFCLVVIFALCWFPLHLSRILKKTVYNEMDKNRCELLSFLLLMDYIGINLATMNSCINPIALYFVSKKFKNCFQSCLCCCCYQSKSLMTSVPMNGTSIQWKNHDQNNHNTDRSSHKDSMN
# Chain of human Endothelin Receptor Type B (ETB), EDNRB (gene 1910) (P24530 whole entry, looked up): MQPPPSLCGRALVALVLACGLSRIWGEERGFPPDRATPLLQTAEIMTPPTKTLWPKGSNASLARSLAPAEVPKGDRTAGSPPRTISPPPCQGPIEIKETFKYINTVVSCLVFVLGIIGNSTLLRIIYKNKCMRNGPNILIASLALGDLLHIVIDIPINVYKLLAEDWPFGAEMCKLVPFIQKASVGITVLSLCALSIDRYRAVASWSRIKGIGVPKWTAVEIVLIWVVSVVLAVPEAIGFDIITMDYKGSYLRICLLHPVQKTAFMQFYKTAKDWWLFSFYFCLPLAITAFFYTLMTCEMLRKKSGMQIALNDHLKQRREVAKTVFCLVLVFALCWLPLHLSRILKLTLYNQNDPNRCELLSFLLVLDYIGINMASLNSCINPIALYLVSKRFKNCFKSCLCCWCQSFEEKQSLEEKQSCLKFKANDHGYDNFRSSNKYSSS
# Chain of human Dopamine Receptor D4.4 (DRD4.4), DRD4 (gene 1815) (P21917 whole entry, looked up): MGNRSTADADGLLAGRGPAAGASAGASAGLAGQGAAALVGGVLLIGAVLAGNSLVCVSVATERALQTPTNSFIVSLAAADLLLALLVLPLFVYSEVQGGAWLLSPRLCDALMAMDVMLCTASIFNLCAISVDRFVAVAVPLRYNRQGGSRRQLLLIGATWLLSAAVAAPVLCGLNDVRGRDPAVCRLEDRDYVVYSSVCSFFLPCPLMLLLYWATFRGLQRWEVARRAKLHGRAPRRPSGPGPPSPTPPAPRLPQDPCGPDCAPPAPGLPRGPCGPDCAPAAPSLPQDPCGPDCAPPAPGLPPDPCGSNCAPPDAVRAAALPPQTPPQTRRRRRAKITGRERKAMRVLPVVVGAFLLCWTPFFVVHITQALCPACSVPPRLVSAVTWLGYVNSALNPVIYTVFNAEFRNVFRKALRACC
# Chain of human Adrenergic, Beta 3 Receptor (Adrb3), ADRB3 (gene 155) (P13945 whole entry, looked up): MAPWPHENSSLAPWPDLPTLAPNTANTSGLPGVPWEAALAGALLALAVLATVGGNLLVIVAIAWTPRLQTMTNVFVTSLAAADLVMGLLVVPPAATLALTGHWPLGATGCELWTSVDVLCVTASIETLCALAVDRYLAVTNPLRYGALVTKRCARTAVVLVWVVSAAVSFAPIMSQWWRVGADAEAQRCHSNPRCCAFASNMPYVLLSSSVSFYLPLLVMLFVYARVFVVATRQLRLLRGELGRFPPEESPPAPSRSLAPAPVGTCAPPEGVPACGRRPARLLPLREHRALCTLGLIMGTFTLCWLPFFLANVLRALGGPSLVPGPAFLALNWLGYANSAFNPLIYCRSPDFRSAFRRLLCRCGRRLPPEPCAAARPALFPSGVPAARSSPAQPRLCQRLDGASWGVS
structure (smiles),measurement,setting,value
C=CCOC(Cn1ccnc1)c1ccc(Cl)cc1Cl (stereo unspecified),outcome,[1],inactive
S=C(S)NCCNC(=S)S.[Mn+2].[S-]C([S-])=NCCN=C([S-])[S-].[Zn+2],outcome,[2],inactive
same,outcome,[3],inactive
same,outcome,[4],inactive
same,outcome,[5],inactive
CCCCCCC(C)OC(=O)COc1nc(F)c(Cl)c(N)c1Cl (stereo unspecified),outcome,[2],inactive
same,AC50,[6],25 µM (active)
CCCCC(CC)CN1C(=O)C2C3C=CC(C3)C2C1=O (stereo unspecified),outcome,[1],inactive
CCOC(=O)C(C)Oc1ccc(Oc2nc3ccc(Cl)cc3o2)cc1 (stereo unspecified),outcome,[7],inactive
CC1(C)C(C=C(Cl)Cl)C1C(=O)OCc1cccc(Oc2ccccc2)c1 (stereo unspecified),outcome,[6],inactive
CCOC(=O)C(C)Oc1ccc(Oc2cnc3cc(Cl)ccc3n2)cc1 (stereo unspecified),outcome,[7],inactive
Oc1ccc(C(c2ccc(O)cc2)C(Cl)(Cl)Cl)cc1,AC50,[7],6.88 µM (active)
same,outcome,[1],inactive
same,AC50,[4],25 µM (active)
same,AC50,[6],6.83 µM (active)
COCCO,outcome,[2],inactive
C#C[C@]1(O)CC[C@H]2[C@@H]3CCC4=CC(=O)CC[C@@H]4[C@H]3CC[C@@]21CC,outcome,[8],inactive
COC(=O)c1ccccc1S(=O)(=O)NC(=O)Nc1nc(OC(F)F)cc(OC(F)F)n1,outcome,[1],inactive
N#CSCSc1nc2ccccc2s1,AC50,[2],9.3 µM (active)
same,AC50,[6],14.8 µM (active) and 16.7 µM (active)
CCNc1nc(N)nc(Cl)n1,outcome,[5],inactive
S=C([S-])NCCNC(=S)[S-].[Mn+2],outcome,[4],inactive
same,outcome,[5],inactive
CCOC(=O)COc1cc(-n2ncc(C(F)(F)F)c(C)c2=O)c(F)cc1Cl,outcome,[5],inactive
CCOC(=O)[C@H](C)Oc1ccc(Oc2nc3ccc(Cl)cc3o2)cc1,outcome,[7],inactive
CC(C)(c1ccc(O)cc1)c1ccc(O)cc1,outcome,[7],inactive
same,outcome,[1],inactive
same,outcome,[9],inactive
same,outcome,[6],inactive
O=C(c1ccc(O)cc1O)c1ccc(O)cc1O,outcome,[10],inactive
CC(C)CCCCCCc1ccc(O)cc1,AC50,[6],25 µM (active)
